Values joined by “and” are separate entries in the source; they are usually repeats but may differ in a detail not shown here. Identical values can stand only once. Records with an inconclusive call do not appear. Active and inactive are the calls of the source. How the source made its calls, unless noted: active means hit-call score of the fitted dose curve at least 0.9, where 1 is the maximum; inactive means score below 0.9.
Assays:
[1] = ACEA_ER_80hr: ACEA Biosciences xCELLigence Real-Time Cell Analysis on Estrogen Receptor Agonism for Proliferation (AID 2282667; active means hit-call score of the fitted dose curve at least 0.9, where 1 is the maximum); settings: T47D proliferation, impedance (xCELLigence), 80 h
In short: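 Real-time impedance growth kinetics of human T-47D breast cells read 80 h after dosing, gain-of-signal fitted relative to DMSO. Compounds: 1:4 serial series, top final concentration 100 uM, n = 2.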

[2] = APR_HepG2_NuclearSize_24hr: Apredica 24-hour HepG2 Assay for Nuclear Size (AID 2282907); settings: high-content imaging, actives raise or lower the signal
In short: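 HepG2 human liver cells were exposed for 24 hr to compounds at 0.39–200 uM (ten concentrations, duplicate) in 0.5% v/v DMSO. They were then formaldehyde-fixed, Triton-permeabilized and Hoechst 33342-stained, and nuclear diameter was imaged at 20x. Bidirectional fits were made against DMSO.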

[3] = APR_HepG2_CellLoss_24hr: Apredica 24-hour HepG2 Assay for Cell Loss (AID 2282908); settings: high-content imaging;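 on AC50: fit in both directions so a hit may be cell loss or gain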
In short: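 Compounds were tested at 0.39–200 uM in duplicate with 0.5% v/v DMSO final. Cells were then fixed in 3.7% formaldehyde, Hoechst 33342 nuclei were imaged at 20x by HCS, and cell number was fitted bidirectionally against DMSO.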

[4] = APR_HepG2_MicrotubuleCSK_24hr: Apredica 24-hour HepG2 Assay for Microtubule CSK Stabilty (AID 2282909); settings: HepG2 microtubule cytoskeleton imaging, actives raise or lower the signal
In short: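 HepG2 cells exposed 24 h to compounds at 0.39–200 uM (duplicate, 0.5% v/v DMSO final), then fixed, permeabilized and immunostained for alpha-tubulin with Hoechst 33342. Cytoskeleton imaged at 20x; bidirectional fit versus DMSO baseline.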

[5] = APR_HepG2_MitoticArrest_24hr: Apredica 24-hour HepG2 Assay for Mitotic Arrest (AID 2282910); settings: high-content imaging, actives raise or lower the signal
In short: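 HepG2 cells, 24 h exposure at 0.39-200 uM (10 concentrations, duplicate, 0.5% DMSO). Fixed, stained for phospho-histone H3 with Hoechst; imaged by high-content microscopy, bidirectional fit versus DMSO.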

[6] = APR_HepG2_MitoMembPot_24hr: Apredica 24-hour HepG2 Assay for Mitochondrial Membrane Potential (AID 2282911); settings: imaging, actives raise or lower the signal
In short: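 Mitochondrial membrane potential imaged via MitoTracker Red CMXRos (250 nM, 30 min pre-fixation) in fixed HepG2 cells with Hoechst nuclear identification. Ten concentrations 0.39–200 uM, 24 h treatment, 0.5% DMSO; CCCP as positive control.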

[7] = APR_HepG2_p53Act_24hr: Apredica 24-hour HepG2 Assay for p53 Activation (AID 2282913); settings: high-content imaging, actives raise or lower the signal;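 further: p53 protein immunofluorescence averaged per cell in HepG2 with Hoechst nuclei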
In short: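 Fluorescence imaging of formaldehyde-fixed HepG2 cells labelled for p53 and with Hoechst, 24 h after dosing (0.39–200 uM, duplicate wells, 0.5% v/v DMSO). Signal fitted in both directions relative to DMSO.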

[8] = APR_HepG2_CellCycleArrest_72hr: Apredica 72-hour HepG2 Assay for Cell Cycle Arrest (AID 2282914); settings: high-content imaging, actives raise or lower the signal
In short: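 Read-out: nuclear DNA content from Hoechst 33342 high-content imaging (20x, six fields/well) after 3.7% formaldehyde fixation, fitted bidirectionally against DMSO. Treatment was 72 h in HepG2, ten concentrations 0.39–200 uM, duplicate, 0.5% DMSO.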

[9] = APR_HepG2_MitoMass_24hr: Apredica 24-hour HepG2 Assay for Mitochondrial Mass (AID 2282912); settings: high-content imaging, actives raise or lower the signal
In short: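 Human HepG2 liver cells were exposed for 24 hr to compounds at 0.39–200 uM (duplicates, 0.5% v/v DMSO final). They were stained live with 250 nM MitoTracker Red CMXRos for 30 min, fixed in 3.7% formaldehyde, and imaged by HCS fluorescence; signals were fitted bidirectionally against DMSO.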

[10] = APR_HepG2_CellCycleArrest_24hr: Apredica 24-hour HepG2 Assay for Cell Cycle Arrest (AID 2282905); settings: imaging, actives raise or lower the signal;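 further: cell cycle arrest scored as ratio of 2N to 4N nuclear DNA content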
In short: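 HepG2 cells were exposed to compounds at 0.39–200 uM (ten concentrations, duplicate) in 0.5% v/v DMSO for 24 hr. After formaldehyde fixation and Triton permeabilization, Hoechst 33342-stained nuclei were imaged at 20x; DNA content was quantified, with bidirectional fitting against DMSO.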

Measured: AC50

CC#C[C@]1(O)CC[C@H]2[C@@H]3CCC4=CC(=O)CCC4=C3[C@@H](c3ccc(N(C)C)cc3)C[C@@]21C
active: [1] 132 nM and 56 nM and 36.7 nM
not listed: [9] | [10]
inactive: all other assays above

Nc1cccc2c(N)cccc12
inactive: [2] | [4] | [6] | [8]
active: [3] 51.8 µM | [5] 70.1 µM | [7] 96.2 µM

ClC1=C(Cl)C(Cl)(Cl)C(Cl)=C1Cl
not listed: [1] | [10]
inactive: all other assays above

CCCCCCCCCCCCCCCS(=O)(=O)Oc1ccccc1
not listed: [1] | [9]
inactive: all other assays above

O=C(/C=C/c1ccc(O)cc1)CC(=O)/C=C/c1ccc(O)cc1
active: [2] 68.6 µM | [5] 24.6 µM
not listed: [1] | [9]
inactive: all other assays above

CC(=O)NC1(c2cccc(F)c2)CCN(CC[C@@]2(c3ccc(Cl)c(Cl)c3)CN(c3ccccc3)C(=O)CO2)CC1
active: [3] 36.3 µM | [4] 146 µM | [5] 31.6 µM | [6] 90.2 µM | [7] 21.6 µM | [8] 18.7 µM
inactive: [2]

C=C(C)C(=O)OCCC(F)(F)C(F)(F)C(F)(F)C(F)(F)C(F)(F)C(F)(F)F
not listed: [1] | [9] | [10]
inactive: all other assays above

Oc1cc2ccccc2c2ccccc12
active: [3] 13.1 µM | [4] 55 µM | [5] 7.13 µM | [6] 43.1 µM | [7] 3.2 µM
inactive: [2] | [8]

O=C(O)c1ccccc1C(c1ccc(O)cc1)c1ccc(O)cc1
active: [8] 100 µM
not listed: [7] | [9] | [10]
inactive: all other assays above

COCC(C)OCC(C)O (configuration not stated)
not listed: [1] | [9] | [10]
inactive: all other assays above

c1ccc2cc3c(ccc4ccccc43)cc2c1
active: [3] 48.1 µM | [5] 65.7 µM | [6] 63 µM | [9] 55.8 µM | [7] 103 µM | [8] 17.4 µM
inactive: [2] | [4]

CCCCOCCO
not listed: [1] | [9] | [10]
inactive: all other assays above

CC(C)(C)c1cccc(C(C)(C)C)c1O
inactive: [2] | [4] | [5]
active: [3] 111 µM | [6] 110 µM | [9] 96.1 µM | [7] 100 µM | [8] 112 µM

OC1CCC(C2CCCCC2)CC1 (configuration not stated)
not listed: [1] | [9] | [10]
inactive: all other assays above

NC(=O)N1C(=O)C(C(=O)c2cc(Cl)cs2)c2cc(F)c(Cl)cc21 (configuration not stated)
active: [3] 98.8 µM | [4] 75.3 µM | [5] 84.7 µM | [7] 105 µM | [8] 96.9 µM
inactive: [2] | [6]

CCC(=C(c1ccc(O)cc1)c1ccc(OCCN(C)C)cc1)c1ccccc1
not listed: [1] | [7] | [9]
inactive: all other assays above

C#C[C@]1(O)CC[C@H]2[C@@H]3CCC4=CC(=O)CC[C@@H]4[C@H]3CC[C@@]21C
not listed: [1] | [10]
inactive: all other assays above

CC[C@H](c1ccc(O)cc1)[C@@H](CC)c1ccc(O)cc1
active: [6] 0.0485 µM
not listed: [1] | [9] | [10]
inactive: all other assays above

COC(=O)CCCCC(=O)OC
not listed: [1] | [10]
inactive: all other assays above

CCN(CC)CCNc1ccc(CNC=O)c2sc3ccc(OC)cc3c(=O)c12
active: [3] 60.2 µM | [5] 7.05 µM | [9] 32.6 µM | [7] 2.62 µM | [8] 6.28 µM
inactive: [2] | [4] | [6]

Cc1oc(-c2ccccc2)nc1CCOc1ccc(C[C@H](Nc2ccccc2C(=O)c2ccccc2)C(=O)O)cc1
active: [3] 84.9 µM | [5] 84.9 µM | [6] 109 µM | [7] 107 µM | [8] 82.7 µM
inactive: [2] | [4] | [9]

c1ccc2c(c1)Cc1ccccc1-2
not listed: [1] | [10]
inactive: all other assays above

O=[N+]([O-])c1ccc(O)cc1
not listed: [1] | [9]
inactive: all other assays above

CCCCCCCCOC(=O)CCCCCCCCC(=O)OCCCCCCCC
not listed: [1] | [10]
inactive: all other assays above

O=c1c(-c2ccc(O)cc2)coc2cc(O)ccc12
not listed: [1] | [9] | [10]
inactive: all other assays above

CC(C)(C)CC(C)(C)c1ccc(O)c(-n2nc3ccccc3n2)c1
inactive: [2] | [4] | [9]
active: [3] 57.1 µM | [5] 48.9 µM | [6] 50.6 µM | [7] 62.6 µM | [8] 26.2 µM

CC(C)(C)c1ccc(O)c(C(C)(C)C)c1
active: [3] 38.5 µM | [6] 8.96 µM
inactive: [2] | [4] | [5] | [7] | [8]

CN1CCN(c2ccccc2/C=C2\SCCN(c3ccc(Cl)c(Cl)c3)C2=O)CC1
active: [2] 11.2 µM | [3] 24 µM | [4] 80.7 µM | [5] 7.46 µM | [6] 53.6 µM | [7] 23.5 µM
inactive: [8]

CCCCC(CC)COC(=O)CCCCC(=O)OCc1ccccc1 (configuration not stated)
not listed: [1] | [10]
inactive: all other assays above

CCCCCCCCCCCCc1ccccc1S(=O)(=O)O
active: [3] 116 µM | [5] 106 µM | [7] 120 µM
not listed: [1] | [10]
inactive: all other assays above

O=C(O)Cc1cc(I)c(Oc2cc(I)c(O)c(I)c2)c(I)c1
inactive: [2] | [3] | [4] | [5] | [6]
active: [7] 72.2 µM | [8] 72.5 µM

Cc1cc(CCN2CCN(c3nsc4ccccc34)CC2)cc2c1NC(=O)CC2(C)C
active: [3] 28.6 µM | [5] 15.7 µM | [9] 22.2 µM | [7] 18.2 µM
not listed: [1]
inactive: all other assays above

CCc1nn(C2CCCCC2)c2cc(C3(C#N)CCC(C(=O)O)CC3)ccc12 (configuration not stated)
not listed: [1] | [9] | [10]
inactive: all other assays above

c1ccc2c(c1)ccc1ccccc12
not listed: [1] | [9]
inactive: all other assays above

OCCC(F)(F)C(F)(F)C(F)(F)C(F)(F)C(F)(F)C(F)(F)C(F)(F)C(F)(F)F
inactive: [6]
active: [10] 17.6 µM | [2] 75 µM | [3] 27.8 µM | [4] 23.1 µM | [5] 24.1 µM | [7] 25.1 µM | [8] 14.7 µM

C[C@@H]1C[C@H]2[C@@H]3CCC4=CC(=O)C=C[C@]4(C)[C@@]3(F)[C@@H](O)C[C@]2(C)[C@@]1(O)C(=O)COP(=O)(O)O
active: [2] 9.81 µM | [3] 15.4 µM | [4] 94 µM | [5] 1.76 µM | [6] 37.7 µM | [7] 27.5 µM | [8] 94 µM

— PubChem BioAssay (EPA / NIEHS)
